According to PubChem BioAssay (NCATS):
Inconclusive results are not listed. The source made the active and inactive calls. Unless noted, calls follow the shape of the dose curve; as a rule, active = well fitted curve in the direction sought with a large enough effect; inconclusive = small, poorly fitted or top-dose-only effect, or another doubt; inactive = no such curve, though single readings can be large; an effect the other way counts as inactive or inconclusive.

Columns and labels:
[1] = biological target: Lysosomal acid glucosylceramidase (Homo sapiens) (UniProt P04062); test: Glucocerebrosidase-p2 (AID 348; in the data active = potency below about 10 µM; also: potency is read from the fitted curve at half-maximal effect); conditions: purified GBA, blue fluorogenic substrate, 40 min
Method in brief: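 Compounds titrated from 0.6 nM upwards against 0.2 nM enzyme in pH 5.9 citric acid/KH2PO4, taurocholate, tween-20; blue fluorogenic substrate 80 uM, 40 min room temperature, stopped and read Ex 365/Em 440 for AC50.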

[2] = AP1 Signaling Pathway (AID 357; active = well fitted curve in either direction with a large enough effect, not every such curve was filed as active;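 also: ME-180 reporter cells stimulated with EGF at its EC50 level; % is scaled to controls: 0 for no effect and ±100 for the full control effect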)
Method in brief: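 Cells are seeded overnight, exposed to compound titrations and an EC50 level of EGF for 5 hours at 37 °C, then loaded with CCF4 dye for 2.5 hours. Beta-lactamase activity under the AP-1 element is read as a blue/green ratio.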

[3] = biological target: Cytochrome P450 1A2 (Homo sapiens) (UniProt P05177); test: p450-cyp1a2 (AID 410; calls by dose curve;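 also: -100% = full effect of reference inhibitor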)
Method in brief: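 20nM CYP1A2 with 100uM Luciferin-ME (at Km) in 100mM KPO4; compound preincubated 10 min, NADPH regeneration added, 60 min at room temperature. Luciferin quantified by luminescence after detection reagent; normalized to 57 uM furafylline.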

[4] = NFAT Signaling Pathway (AID 444; active = well fitted curve in either direction with a large enough effect, not every such curve was filed as active;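 also: carbachol stimulus at about its EC50 of 1 µM final; % is scaled to controls: 0 for no effect and ±100 for the full control effect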); conditions: Jurkat NFAT-bla M1, carbachol, beta-lactamase ratio, 5 h; at 17.2 µM (top of the series) unless noted
Method in brief: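 Read-out: CCF4 FRET ratio (460 nm/530 nm) after 1 h RT dye loading, used for %activity and AC50 from titration series. Cells: Jurkat NFAT-β-lactamase/M1 line, treated with compound plus 1 uM carbachol for 5 h, 37 °C.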

[5] = Stat Signaling Pathway (AID 446; active = well fitted curve in either direction with a large enough effect, not every such curve was filed as active;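 also: ME-180 cervical cancer cells given 40 pM IL-6 alongside compound; SIE-controlled beta-lactamase reporter measured as 460/530 nm FRET emission ratio; % is scaled to controls: 0 for no effect and ±100 for the full control effect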)
Method in brief: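 ME-180 SIE-bla cells; overnight plating; cpd + IL-6 40 pM, 5 h, 37 C; LiveBLAzer 2.5 h RT; 460/530 nm emission ratio. Normalized to 300 pM IL-6 and 125 nM JAK inhibitor controls.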

[6] = biological target: Glucocorticoid receptor (Homo sapiens) (UniProt P04150); test: GR-GFP Redistribution (AID 450;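 active = compounds whose dose series gives a full or clear partial fitted curve of increased nuclear translocation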; also: potency is read from the fitted curve at half-maximal effect); conditions: U2OS GR-GFP nuclear translocation, laser cytometry, 2 h
[7] = biological target: Glucocorticoid receptor (Homo sapiens) (UniProt P04150); test: GR-EFC Redistribution (AID 451; calls by dose curve; also: potency is read from the fitted curve at half-maximal effect); conditions: CHO-K1 GR-EFC translocation, beta-gal luminescence, 2 h
Method in brief: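 Translocation of GR-ED fusion to nuclear EA restores b-gal, read by luminescence after 1 h room-temperature detection. Engineered CHO-K1 biosensor cells, 1,000/well, exposed 2 h at 37 C to titrations up to 46 uM final.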

[8] = biological target: Mitogen-activated protein kinase 10 (Mus musculus) (UniProt Q61831); test: JNK3 AlphaScreen Assay (AID 530; active = well fitted curve in either direction with a large enough effect, not every such curve was filed as active;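 also: kinase came from lysate of stimulated human HepG2 cells; signal reports phosphorylation of biotinylated GST-cJun 1-79 at Ser73 with 10 µM ATP; % is scaled to controls: 0 for no effect and ±100 for the full control effect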)
Method in brief: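 Compound titrations were preincubated 15 minutes at room temperature with substrate, antibody and pre-activated JNK3-containing HepG2 lysate. Reactions were started with 10 uM ATP and stopped with EDTA-containing bead buffer for AlphaScreen detection.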

[9] = biological target: 3',5'-cyclic-AMP phosphodiesterase 4B (Homo sapiens) (UniProt Q07343); test: qHTS Assay for Inhibitors of PDE-IV (AID 607; active = well fitted activation curve with a large enough effect in the main read-out, with a control signal flat, not every such curve was filed as active; also: % of control where 0% means no effect)
Method in brief: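 ACTOne HEK293 cells carry a modified cAMP-gated CNG channel and express endogenous PDE4; plated 1000 cells/well, compounds up to 22.9 uM final. Membrane-potential dye fluorescence (ex 535/em 590) was read; parental cells received 10 uM forskolin + 100 uM RO 20-1724.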

[10] = biological target: Ubiquitin carboxyl-terminal hydrolase 1 (Homo sapiens) (UniProt O94782); test: Inhibitors of USP1/UAF1: Pilot qHTS (AID 504865);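 also: rhodamine fluorescence freed from ubiquitin-rhodamine substrate followed over time; top concentration of the series differs between compounds; % is scaled to controls: 0 for no effect and ±100 for the full control effect; nearly all actives have a fitted effect of over 35% in size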
Method in brief: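 Enzyme-free wells gave the negative control, while test wells held 1nM USP1/UAF1 preincubated with compound for 15 min at room temperature. Ub-Rho at 150nM final started the reaction, and fluorescence at 480/540 nm was recorded kinetically.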

[11] = biological target: Luciferin 4-monooxygenase (Photinus pyralis) (UniProt P08659); test: Biochemical firefly luciferase enzyme assay for NPC (AID 624030);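 also: purified P. pyralis luciferase at 10 nM with luciferin and ATP substrate; 0% = DMSO and -100% = full luciferase inhibition by PTC124 control; nearly all actives have a fitted effect of over 70% in size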
Method in brief: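 Direct inhibition of firefly luciferase enzyme (10 nM final, 50 mM Tris Acetate) assessed by luminescence within 5 minutes. Percent activity scaled between DMSO and PTC124 positive control, with concentration-effect curves classified by fit quality and response.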

[12] = S16 Schwann cell viability assay (CellTiter-Glo assay) (AID 624031);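 also: cellular ATP luminescence as a viability measure; plate controls were DMSO-treated cells for no effect and cell-free wells for full effect; nearly all actives have a fitted effect of over 70% in size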
Method in brief: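 Luminescent ATP read-out (CellTiter-Glo) after 24 h compound exposure of native S16 rat Schwann cells at 37 °C. Signals were normalized between cell-free wells and DMSO-treated cells, set as 0% activity.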

[13] = S16 Schwann cell PMP22 intronic element firefly luciferase assay (AID 624032);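 also: plate controls were DMSO for no effect and PTC124 positive control mean for full effect; nearly all actives have a fitted effect of over 30% in size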
Method in brief: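 Luciferase reporter of PMP22 intronic-element expression in stably transfected S16 rat Schwann cells, read by ONE-Glo luminescence after 24 h compound exposure at 37 C. Activity scaled between DMSO (0%) and positive-control PTC124; concentration-effect curves quality-classified.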

[14] = biological target: Cytochrome P450 2D6 (Homo sapiens) (UniProt P10635); test: Cytochrome P450 family 2 subfamily D member 6 (CYP2D6) small molecule antagonists: luciferase biochemical (cell-free) qHTS assay (AID 1645840; active = well fitted curve in the direction sought with a large enough effect in the repeat runs; an effect the other way counts as inactive or inconclusive; also: % is scaled to controls: 0 for no effect and ±100 for the full control effect; nearly all actives have a fitted effect of over 55% in size)
Method in brief: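 P450-Glo luminescent screen: recombinant CYP2D6 enzyme–proluciferin substrate mix preincubated with compound 10 min at room temperature, then NADPH regeneration added for 1 h at room temperature. Detection reagent added for 20 min; luciferin light read as relative luminescence units.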

[15] = biological target: Cytochrome P450 2C9 (Homo sapiens) (UniProt P11712); test: Cytochrome P450 family 2 subfamily C member 9 (CYP2C9) small molecule antagonists: luciferase biochemical (cell-free) qHTS assay (AID 1645842; active = well fitted curve in the direction sought with a large enough effect in the repeat runs; an effect the other way counts as inactive or inconclusive; also: % is scaled to controls: 0 for no effect and ±100 for the full control effect; nearly all actives have a fitted effect of over 55% in size)
Method in brief: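 Luminescence, after 20 min with luciferin detection reagent, reflected CYP2C9 turnover during a 1 h NADPH-driven reaction at 37C. Enzyme-substrate mix contained 0.4% bovine serum albumin and was preincubated with compound 10 min at room temperature.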

[16] = biological target: Glutathione peroxidase 1 (Homo sapiens) (UniProt P07203); test: Primary qHTS Assay for Inhibitors of Recombinant Selenoprotein Glutathione Peroxidase 1 (GPX1) (AID 1845191); also: % is scaled to controls: 0 for no effect and ±100 for the full control effect; nearly all actives have a fitted effect of over 65% in size
Method in brief: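 10 nM GPX1 + cpd, 30 min RT; start w/ 1 mM GSH, 0.5 mM cumene hydroperoxide, 0.5 mM NADPH, 100 nM GR, 0.01% BSA; buffer 50 mM Tris-HCl pH 7.5, 2 mM EDTA, 150 mM NaCl; Fl 340/450, 0 & 15 min.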

[17] = biological target: Phospholipid hydroperoxide glutathione peroxidase GPX4 (Homo sapiens) (UniProt P36969); test: Primary qHTS Assay for Inhibitors of Recombinant Selenoprotein Glutathione Peroxidase 4 (GPX4) (AID 1845192); also: nearly all actives have a fitted effect of over 65% in size
Method in brief: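 NADPH consumption, followed by fluorescence at 340/450 nm between 0 and 15 min, reports GPX4 activity via coupled glutathione reductase (100 nM). Enzyme 200 nM was pre-exposed to compound 30 min; 0.5 mM cumene hydroperoxide and 1 mM GSH served as substrates.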

[18] = qHTS profiling for inhibitors of Plasmodium falciparum proliferation (AID 504749);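 also: 0% = DMSO vehicle and full inhibition = artemisinin control; nearly all actives have a fitted effect of over 60% in size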; conditions: P. falciparum in erythrocytes, SYBR Green DNA, 72 h, at 28.7 µM (top of the series)
Method in brief: (§1)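 Infected RBCs, 0.3% parasitemia/2.5% Hct final; cpd 72 h, 37 C, 5% CO2; lysis buffer with saponin/triton/SYBR Green I, o/n RT dark; FI 485/535; norm. to artemisinin (0.29 uM) and DMSO.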

[19] = tested on: 3D7; test: as above; conditions: P. falciparum in erythrocytes, SYBR Green DNA, 72 h; series mostly up to 12.8 µM
Method in brief: as §1

[20] = tested on: 7G8; test: as above; conditions: P. falciparum in erythrocytes, SYBR Green DNA, 72 h; series mostly up to 12.8 µM
Method in brief: as §1

[21] = tested on: AA1029; test: as above; conditions: P. falciparum in erythrocytes, SYBR Green DNA, 72 h; series mostly up to 12.8 µM
Method in brief: as §1

[22] = tested on: AS120; test: as above; conditions: P. falciparum in erythrocytes, SYBR Green DNA, 72 h; series mostly up to 12.8 µM
Method in brief: as §1

[23] = tested on: ATS189; test: as above; conditions: P. falciparum in erythrocytes, SYBR Green DNA, 72 h; series mostly up to 12.8 µM
Method in brief: as §1

[24] = tested on: ATS95; test: as above; conditions: P. falciparum in erythrocytes, SYBR Green DNA, 72 h; series mostly up to 12.8 µM
Method in brief: as §1

[25] = tested on: C2A; test: as above; conditions: P. falciparum in erythrocytes, SYBR Green DNA, 72 h; series mostly up to 12.8 µM
Method in brief: as §1

[26] = tested on: CP185; test: as above; conditions: P. falciparum in erythrocytes, SYBR Green DNA, 72 h; series mostly up to 12.8 µM
Method in brief: as §1

[27] = tested on: CP191; test: as above; conditions: P. falciparum in erythrocytes, SYBR Green DNA, 72 h; series mostly up to 12.8 µM
Method in brief: as §1

[28] = tested on: CP192; test: as above; conditions: P. falciparum in erythrocytes, SYBR Green DNA, 72 h; series mostly up to 12.8 µM
Method in brief: as §1

[29] = tested on: CP194; test: as above; conditions: P. falciparum in erythrocytes, SYBR Green DNA, 72 h; series mostly up to 12.8 µM
Method in brief: as §1

[30] = tested on: CP201; test: as above; conditions: P. falciparum in erythrocytes, SYBR Green DNA, 72 h; series mostly up to 12.8 µM
Method in brief: as §1

[31] = tested on: CP203; test: as above; conditions: P. falciparum in erythrocytes, SYBR Green DNA, 72 h; series mostly up to 12.8 µM
Method in brief: as §1

[32] = tested on: CP211; test: as above; conditions: P. falciparum in erythrocytes, SYBR Green DNA, 72 h; series mostly up to 12.8 µM
Method in brief: as §1

[33] = tested on: CP215; test: as above; conditions: P. falciparum in erythrocytes, SYBR Green DNA, 72 h; series mostly up to 12.8 µM
Method in brief: as §1

[34] = tested on: CP217; test: as above; conditions: P. falciparum in erythrocytes, SYBR Green DNA, 72 h; series mostly up to 12.8 µM
Method in brief: as §1

[35] = tested on: CP237; test: as above; conditions: P. falciparum in erythrocytes, SYBR Green DNA, 72 h; series mostly up to 12.8 µM
Method in brief: as §1

[36] = tested on: CP238; test: as above; conditions: P. falciparum in erythrocytes, SYBR Green DNA, 72 h; series mostly up to 12.8 µM
Method in brief: as §1

[37] = tested on: CP247; test: as above; conditions: P. falciparum in erythrocytes, SYBR Green DNA, 72 h; series mostly up to 12.8 µM
Method in brief: as §1

[38] = tested on: CP250; test: as above; conditions: P. falciparum in erythrocytes, SYBR Green DNA, 72 h; series mostly up to 12.8 µM
Method in brief: as §1

Glucocorticoid receptor (Homo sapiens), sequence (P04150 whole entry, looked up, the tested form may be a part): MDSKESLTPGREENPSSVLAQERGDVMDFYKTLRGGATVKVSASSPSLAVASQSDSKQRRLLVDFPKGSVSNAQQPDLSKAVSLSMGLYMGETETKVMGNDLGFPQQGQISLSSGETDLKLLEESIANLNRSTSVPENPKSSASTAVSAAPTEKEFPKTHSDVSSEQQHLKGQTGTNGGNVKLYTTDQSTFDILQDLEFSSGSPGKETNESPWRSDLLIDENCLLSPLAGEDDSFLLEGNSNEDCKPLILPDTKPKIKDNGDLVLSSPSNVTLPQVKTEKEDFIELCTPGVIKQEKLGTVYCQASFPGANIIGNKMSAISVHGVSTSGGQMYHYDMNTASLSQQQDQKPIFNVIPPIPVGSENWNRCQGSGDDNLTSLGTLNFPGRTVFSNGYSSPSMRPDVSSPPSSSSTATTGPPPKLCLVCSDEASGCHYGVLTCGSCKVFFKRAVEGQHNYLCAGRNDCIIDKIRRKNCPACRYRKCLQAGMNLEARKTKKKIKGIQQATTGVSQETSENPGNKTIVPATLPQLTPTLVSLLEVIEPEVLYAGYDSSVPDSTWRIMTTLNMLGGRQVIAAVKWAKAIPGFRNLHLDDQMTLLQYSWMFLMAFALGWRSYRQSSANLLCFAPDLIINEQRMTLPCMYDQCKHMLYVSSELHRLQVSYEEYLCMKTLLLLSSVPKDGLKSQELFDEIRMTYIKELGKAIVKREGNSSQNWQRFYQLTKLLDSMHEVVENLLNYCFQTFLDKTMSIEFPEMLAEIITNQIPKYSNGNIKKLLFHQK
Cytochrome P450 1A2 (Homo sapiens), sequence (P05177 whole entry, looked up): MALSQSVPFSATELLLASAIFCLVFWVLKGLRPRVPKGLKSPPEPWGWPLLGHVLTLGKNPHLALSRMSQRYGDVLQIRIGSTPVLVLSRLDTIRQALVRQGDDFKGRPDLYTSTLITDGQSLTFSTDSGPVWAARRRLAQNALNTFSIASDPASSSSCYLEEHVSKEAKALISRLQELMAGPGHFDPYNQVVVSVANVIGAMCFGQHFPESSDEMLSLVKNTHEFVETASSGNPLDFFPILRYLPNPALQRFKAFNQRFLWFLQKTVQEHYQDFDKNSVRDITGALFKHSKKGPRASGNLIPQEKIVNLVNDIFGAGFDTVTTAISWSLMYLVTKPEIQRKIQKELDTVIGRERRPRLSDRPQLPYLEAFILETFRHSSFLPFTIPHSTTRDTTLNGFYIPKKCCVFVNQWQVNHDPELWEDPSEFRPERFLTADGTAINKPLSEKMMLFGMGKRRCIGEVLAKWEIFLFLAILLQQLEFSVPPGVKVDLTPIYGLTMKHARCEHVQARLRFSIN
Glutathione peroxidase 1 (Homo sapiens), sequence (P07203 whole entry, looked up): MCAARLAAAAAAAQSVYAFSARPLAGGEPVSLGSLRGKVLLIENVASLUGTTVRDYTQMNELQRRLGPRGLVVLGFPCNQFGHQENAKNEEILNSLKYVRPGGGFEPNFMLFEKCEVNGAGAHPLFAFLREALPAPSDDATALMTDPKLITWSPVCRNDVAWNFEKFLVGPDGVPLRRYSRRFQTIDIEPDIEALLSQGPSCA
Phospholipid hydroperoxide glutathione peroxidase GPX4 (Homo sapiens), sequence (P36969 whole entry, looked up): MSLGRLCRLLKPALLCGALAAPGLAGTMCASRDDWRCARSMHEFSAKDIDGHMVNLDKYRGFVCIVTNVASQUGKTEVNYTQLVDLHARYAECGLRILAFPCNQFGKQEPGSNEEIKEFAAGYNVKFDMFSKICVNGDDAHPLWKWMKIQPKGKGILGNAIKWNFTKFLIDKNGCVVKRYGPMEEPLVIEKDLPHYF
Lysosomal acid glucosylceramidase (Homo sapiens), sequence (P04062 whole entry, looked up): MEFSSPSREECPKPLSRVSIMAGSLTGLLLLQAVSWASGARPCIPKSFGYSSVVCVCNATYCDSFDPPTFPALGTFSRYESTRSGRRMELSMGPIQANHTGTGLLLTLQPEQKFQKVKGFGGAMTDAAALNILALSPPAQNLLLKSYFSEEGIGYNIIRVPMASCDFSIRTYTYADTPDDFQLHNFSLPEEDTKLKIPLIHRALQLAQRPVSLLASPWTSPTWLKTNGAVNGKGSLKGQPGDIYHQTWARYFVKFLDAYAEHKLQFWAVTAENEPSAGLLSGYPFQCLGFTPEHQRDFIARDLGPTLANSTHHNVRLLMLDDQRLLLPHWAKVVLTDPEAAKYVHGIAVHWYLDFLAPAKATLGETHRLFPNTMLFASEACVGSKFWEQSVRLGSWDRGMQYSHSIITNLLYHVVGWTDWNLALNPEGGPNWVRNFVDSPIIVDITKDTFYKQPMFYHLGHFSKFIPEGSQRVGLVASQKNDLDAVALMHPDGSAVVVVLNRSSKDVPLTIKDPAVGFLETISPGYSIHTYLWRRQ
3',5'-cyclic-AMP phosphodiesterase 4B (Homo sapiens), sequence (Q07343 whole entry, looked up): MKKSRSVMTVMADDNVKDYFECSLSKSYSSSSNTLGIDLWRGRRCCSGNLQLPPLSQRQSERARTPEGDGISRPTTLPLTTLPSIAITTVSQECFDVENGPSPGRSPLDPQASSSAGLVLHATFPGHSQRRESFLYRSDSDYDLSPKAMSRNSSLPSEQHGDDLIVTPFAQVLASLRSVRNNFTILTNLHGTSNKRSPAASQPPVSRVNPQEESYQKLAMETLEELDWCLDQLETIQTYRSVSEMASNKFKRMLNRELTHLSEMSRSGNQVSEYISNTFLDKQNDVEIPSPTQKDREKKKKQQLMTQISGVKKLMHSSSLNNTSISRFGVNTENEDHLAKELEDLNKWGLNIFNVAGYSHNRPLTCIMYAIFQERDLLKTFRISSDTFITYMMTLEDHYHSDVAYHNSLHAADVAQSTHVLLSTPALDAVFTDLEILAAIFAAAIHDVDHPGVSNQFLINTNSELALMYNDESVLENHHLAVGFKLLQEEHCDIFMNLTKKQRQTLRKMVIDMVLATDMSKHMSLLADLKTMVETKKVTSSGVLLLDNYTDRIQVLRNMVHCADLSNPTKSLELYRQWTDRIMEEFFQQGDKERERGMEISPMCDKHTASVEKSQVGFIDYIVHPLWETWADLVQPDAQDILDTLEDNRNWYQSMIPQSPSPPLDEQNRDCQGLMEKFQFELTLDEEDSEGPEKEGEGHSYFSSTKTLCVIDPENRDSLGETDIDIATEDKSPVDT
Cytochrome P450 2C9 (Homo sapiens), sequence (P11712 whole entry, looked up): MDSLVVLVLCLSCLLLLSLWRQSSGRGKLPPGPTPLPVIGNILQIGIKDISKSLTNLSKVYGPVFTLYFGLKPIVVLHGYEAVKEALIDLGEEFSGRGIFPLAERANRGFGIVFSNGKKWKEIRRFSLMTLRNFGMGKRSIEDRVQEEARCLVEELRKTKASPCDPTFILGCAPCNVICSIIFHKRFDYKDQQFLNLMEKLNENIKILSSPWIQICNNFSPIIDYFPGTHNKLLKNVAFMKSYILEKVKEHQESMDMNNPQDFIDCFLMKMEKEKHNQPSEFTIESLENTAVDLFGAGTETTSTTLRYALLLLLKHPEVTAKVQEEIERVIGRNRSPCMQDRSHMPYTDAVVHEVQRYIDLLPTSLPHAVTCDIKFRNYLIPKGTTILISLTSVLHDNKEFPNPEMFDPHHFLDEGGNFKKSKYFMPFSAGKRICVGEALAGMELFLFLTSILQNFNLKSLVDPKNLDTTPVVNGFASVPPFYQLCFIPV
Luciferin 4-monooxygenase (Photinus pyralis), sequence (P08659 whole entry, looked up): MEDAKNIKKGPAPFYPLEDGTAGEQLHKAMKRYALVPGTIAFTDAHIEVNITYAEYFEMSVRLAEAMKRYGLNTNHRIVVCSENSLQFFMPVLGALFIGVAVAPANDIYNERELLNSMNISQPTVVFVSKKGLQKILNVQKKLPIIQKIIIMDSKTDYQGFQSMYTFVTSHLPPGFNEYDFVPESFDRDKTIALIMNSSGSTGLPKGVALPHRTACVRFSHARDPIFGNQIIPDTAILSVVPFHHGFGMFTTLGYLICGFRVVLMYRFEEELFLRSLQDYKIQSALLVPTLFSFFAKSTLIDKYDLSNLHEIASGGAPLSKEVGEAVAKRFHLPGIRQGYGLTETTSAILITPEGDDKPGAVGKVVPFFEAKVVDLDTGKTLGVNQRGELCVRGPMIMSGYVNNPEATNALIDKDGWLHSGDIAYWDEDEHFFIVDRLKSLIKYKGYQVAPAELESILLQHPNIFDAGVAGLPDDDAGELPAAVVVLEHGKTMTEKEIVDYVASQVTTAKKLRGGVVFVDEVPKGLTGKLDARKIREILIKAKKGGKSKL
Cytochrome P450 2D6 (Homo sapiens), sequence (P10635 whole entry, looked up): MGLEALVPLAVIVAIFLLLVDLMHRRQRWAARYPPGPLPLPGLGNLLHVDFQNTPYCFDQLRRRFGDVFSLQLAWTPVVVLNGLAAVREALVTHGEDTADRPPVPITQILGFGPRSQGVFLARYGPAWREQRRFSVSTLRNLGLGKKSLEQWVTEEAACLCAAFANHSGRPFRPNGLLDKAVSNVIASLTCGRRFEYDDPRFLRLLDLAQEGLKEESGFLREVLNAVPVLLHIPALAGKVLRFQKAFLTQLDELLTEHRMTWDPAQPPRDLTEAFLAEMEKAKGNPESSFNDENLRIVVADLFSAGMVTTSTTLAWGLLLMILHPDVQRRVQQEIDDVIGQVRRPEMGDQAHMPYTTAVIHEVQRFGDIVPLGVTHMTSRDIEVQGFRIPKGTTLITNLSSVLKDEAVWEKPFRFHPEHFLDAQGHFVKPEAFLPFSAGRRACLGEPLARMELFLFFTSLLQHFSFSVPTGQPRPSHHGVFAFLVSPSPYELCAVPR

O=C(O)[C@@H]1CCCN1
inactive: Potency [1] > 11.4 µM | outcome [2] | Potency [3] | activity change, negative = inhibition [4] -2.98% [at 7.69 µM] | outcome [5] | Potency [6] > 46 µM | Potency [7] > 9.22 µM | Potency [8] | outcome [9] | Potency [10] | Potency [11] | outcome [12] | Potency [13] | Potency [14] | Potency [15] | Potency [16] | Potency [17] | activity, negative = inhibition ([18]; parasite line A) 3.04% | activity, negative = inhibition ([18]; parasite line B) -1.27% | Potency [19] | Potency [20] | Potency [21] | Potency [22] | Potency [23] | Potency [24] | Potency [25] | Potency [26] | Potency [27] | Potency [28] | Potency [29] | Potency [30] | Potency [31] | Potency [32] | Potency [33] | Potency [34] | Potency [35] | Potency [36] | Potency [37] | Potency [38]
